Screening data from PubChem.
RE007 growth inh: qHTS Assay for Inhibitors of the HIV-1 protein Vpr | S. pombe RE007 Vpr strain, BacTiter-Glo ATP luminescence, 24 h | Potency, µM (highest dose often 92.2 µM), actives largely listed as inhibitors | 360,000 tested, 0.21% active | AID 651644, 2012; active = well fitted falling curve with a large enough effect; inconclusive = small, poorly fitted or top-dose-only effect; inactive = no such curve, though single readings can be large or run the other way; note: nearly all actives have a fitted effect of over 50% in size
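Fission yeast strain RE007, carrying one chromosomally integrated HIV-1 vpr copy, was seeded at OD 0.01 in PMG+AL medium with 23 nL pinned compound. After 24 h at 30 °C and 99% humidity, viability was read by BacTiter-Glo luminescence.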
Pf growth 48h: Primary qHTS for delayed death inhibitors of the malarial parasite plastid, 48 hour incubation. P. falciparum luciferase growth in erythrocytes, 48 h. Potency, µM (titrated, usually from 28.7 µM), most hits filed as inhibitors. 310,000 tested, 5.9% active. AID 504832, 2011
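Erythrocytes infected with P. falciparum carrying an integrated firefly luciferase reporter (2% hematocrit, 0.1% parasitemia final) were exposed to compounds in RPMI 1640 with 0.5% Albumax at 37 C, 5% CO2. Growth inhibition was scored as reduced luminescence.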
SARS PLP yeast: qHTS of Yeast-based Assay for SARS-CoV PLP; Potency, µM (highest dose often 32.9 µM), actives largely listed as activators; S. cerevisiae expressing SARS-CoV PLpro, growth rescue; 330,000 tested, 0.19% active; calls by dose curve; note: nearly all actives have a fitted effect of over 55% in size
Pf growth 96h: Primary qHTS for delayed death inhibitors of the malarial parasite plastid, 96 hour incubation | AID 504834, 2011 | 320,000 tested, 6.9% active | Potency, µM (series often up to 28.7 µM), hits mostly inhibitors | P. falciparum luciferase reporter growth, 96 h
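Two parasite generations (96 h, 37 C, 5% CO2) of compound exposure in infected erythrocytes (0.05% parasitemia, 2% hematocrit). Luciferase-reporter P. falciparum; decreased luminescence indicates inhibited growth, aimed at apicoplast-acting delayed death.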
NS1 function inh: qHTS Assay for Inhibitors of Influenza NS1 Protein Function; Potency, µM (top dose mostly 46.1 µM); 270,000 tested, 0.4% active; AID 2326, 2010; calls by dose curve; note: actives are rising curves; nearly all actives have a fitted effect of over 50% in size
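In this qHTS, NS1 from influenza A is expressed in budding yeast, where it slows growth. Cells are switched from glucose to 2% galactose medium (pH 6.0, -URA), treated with compound, and growth recovery is read at OD600.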
Each line names hits and unclear results; the compound was inactive in the other large screens. This is a sample that favours compounds with a hit; in the whole collection about 9.5% have one here. Unless noted, calls come from the whole dose curve; as a rule, active = well fitted inhibition curve with a large enough effect; inconclusive = small, poorly fitted or top-dose-only effect, or another doubt; inactive = no such curve, though single readings can be large or run the other way.

COc1ccc(CNC(=O)C/C(C)=N/NC(=O)c2ccc(OC)cc2OC)cc1	none
CC(=O)NCc1cc(Cl)c2cccnc2c1O	Pf growth 48h inconclusive (no result: RE007 growth inh, NS1 function inh)
Cc1[nH]c(=O)sc1C(=O)NCc1ccc([N+](=O)[O-])cc1	none (no result: Pf growth 48h, SARS PLP yeast, Pf growth 96h, NS1 function inh)
Cc1nc2c(ccc3nc(NC(=O)C(c4ccccc4)c4ccccc4)sc32)s1	Pf growth 48h 3.7µM, Pf growth 96h 10.4µM
O=C(NC(=S)N1CCCCCC1)c1ccccc1Cl	Pf growth 48h 5.2µM (no result: NS1 function inh)
Cc1c(S(=O)(=O)N2CCOCC2)c(=O)n(C)c(=O)n1C	none
CCn1nc(NC(=O)c2ccco2)c2cc3ccccc3nc21	Pf growth 96h 9.3µM (no result: Pf growth 48h)
Cc1cc(C)cc(N(C(=O)c2sc(C)nc2C)C(C(=O)NC(C)(C)C)c2ccncc2)c1 (configuration not stated)	none (no result: NS1 function inh)
Nc1ccc(C(=O)N2CCN(S(=O)(=O)c3ccc(Br)cc3)CC2)cc1[N+](=O)[O-]	Pf growth 48h inconclusive, Pf growth 96h 8.3µM (no result: NS1 function inh)
COC(=O)C1C=C2c3cccc4[nH]cc(c34)CC2N(C)C1 (configuration not stated)	Pf growth 48h inconclusive, Pf growth 96h inconclusive (no result: RE007 growth inh)
O=C(NC(=S)N1CCN(c2ccccn2)CC1)c1ccccc1	none
CCOc1ccccc1N1CCN(C(=O)c2c(Cl)cnn2C)CC1	none
Nc1cc(-c2ccc(Cl)cc2)nn1S(=O)(=O)c1cccc2nsnc12	Pf growth 96h inconclusive (no result: Pf growth 48h)
CCCCC(CC)COC1(c2ccccc2)OC(=O)c2ccccc21 (configuration not stated)	Pf growth 48h 9.28µM, Pf growth 96h 8.28µM
S=C(Nc1ccc(Br)cc1Cl)N1CCN(c2ccccn2)CC1	Pf growth 96h inconclusive
CCCCC1=CC2=CC(=O)C(C)(OC(=O)CC)C(=O)C2=CN1CCc1ccc(Br)cc1 (configuration not stated)	Pf growth 48h 9.28µM, Pf growth 96h inconclusive
Cc1ccc(S(=O)(=O)N2CCOCC2)cc1NC(=O)COc1ccc2c(C)cc(=O)oc2c1	Pf growth 48h inconclusive, Pf growth 96h 9.3µM
COc1cc(CNC(C)C23CC4CC(CC(C4)C2)C3)cc(OC)c1OC (configuration not stated)	Pf growth 48h 12µM, Pf growth 96h inconclusive
CC1CCCCN1CCNC(=O)c1ccc2c(c1)N(Cc1ccccc1)C(=O)c1ccccc1S2(=O)=O (configuration not stated)	Pf growth 48h 5.2µM, Pf growth 96h inconclusive
N#C/C(=C\c1cccc(O)c1)C(=O)Nc1ccc2c(c1)OCCO2	Pf growth 48h inconclusive
CCN(CC)CC(O)COC(c1ccccc1)c1ccccc1 (configuration not stated)	Pf growth 48h inconclusive, Pf growth 96h inconclusive
Cc1ccc(NC(=O)c2cc(N3C(=O)C4CC=CCC4C3=O)ccc2N2CCCCC2)cc1 (configuration not stated)	Pf growth 96h 15µM
CN1CCN(C(=O)c2ccc(Cl)cc2)CC1	Pf growth 96h 2.6µM
CCCC1OC(c2ccco2)OCC1CC (configuration not stated)	none (no result: Pf growth 48h, SARS PLP yeast, Pf growth 96h, NS1 function inh)
O=C(Nc1ccc(Oc2ccc(C(=O)O)c(C(=O)O)c2)cc1)c1cccs1	Pf growth 96h 2.08µM
CCOc1ccc(CCNC(=O)COC(=O)c2cccc(S(=O)(=O)N3CCOCC3)c2)cc1OCC	Pf growth 48h 9.28µM, Pf growth 96h inconclusive (no result: NS1 function inh)
CC(C)Nc1nc(-c2ccccc2)nc(-n2ccnc2)n1	Pf growth 48h 2.3µM
Cc1nc2c(ccc3nc(NC(=O)Cc4cccc5ccccc45)sc32)s1	Pf growth 48h inconclusive, Pf growth 96h inconclusive
O=C(NC(=S)N1CCCCCC1)c1ccc(Cl)cc1Cl	Pf growth 48h inconclusive, Pf growth 96h 9.3µM
O=C(Nc1ccccc1)Nc1nnc(CSCc2ccccc2Cl)s1	Pf growth 96h inconclusive
CCn1nc(NC(=O)c2ccncc2)c2cc3cccc(C)c3nc21	Pf growth 96h 2.1µM
COc1ccc(Cc2nc3ccc(C(=O)NCCCSC)cc3o2)cc1OC	Pf growth 96h 2.9µM
COC(=O)C[C@H]1CC[C@@H](NC(=O)Nc2c(C)noc2C)[C@@H](CO)O1	none (no result: Pf growth 48h, SARS PLP yeast, Pf growth 96h, NS1 function inh)
CCOc1ccc(NC(=O)CN2CCN(CC(=O)Nc3ccccc3OC)CC2)cc1	none
OCCN1CCN(Cc2ccc3ccccc3c2)CC1	none
O=C(NCc1ccccc1)C1=C[C@H](c2coc3ccccc3c2=O)C[C@H](OCCCCO)O1	Pf growth 48h inconclusive, Pf growth 96h 10.4µM
CC(=O)N(Cc1ccc(F)cc1)c1cccc(C)c1C	none
CCCN1CCC(=O)NC1=S	none (no result: Pf growth 48h, SARS PLP yeast, Pf growth 96h, NS1 function inh)
COc1cccc(C(=O)N2CCC(C(=O)NCc3ccco3)CC2)c1	none
COc1cccc(CC(=O)N2CCCC(CO)(Cc3ccc(F)cc3F)C2)c1 (configuration not stated)	Pf growth 96h 8.28µM
CN(C)CCOC(=O)c1ccc(N)cc1	none (no result: RE007 growth inh, Pf growth 48h, SARS PLP yeast, Pf growth 96h)
Cc1c(C(=O)OC2CCCC2)[nH]c2c1C(=O)CC(c1ccco1)C2 (configuration not stated)	Pf growth 48h 7.4µM, Pf growth 96h inconclusive
CN1CCN(C(=S)NC(=O)c2ccccc2Cl)CC1	none
COc1cc(/C=N/n2nnnc2N)ccc1O	Pf growth 96h 13µM (no result: Pf growth 48h)
O=C1C(Cl)=C(NCCc2ccccc2)C(=O)c2ccccc21	RE007 growth inh 6.3µM (no result: Pf growth 48h, SARS PLP yeast, Pf growth 96h, NS1 function inh)
CCOC(C(=O)OCCC[N+](C)(CC)CC)(c1ccccc1)c1ccccc1	Pf growth 48h 2.08µM (no result: Pf growth 96h)
O=C(NCc1ccccc1)c1ccccc1NC(=O)C1CCCCC1	Pf growth 48h inconclusive
Cc1ccc2nc3c(cc2c1)c(NC(=O)C(C)(C)C)nn3CC(C)C	Pf growth 48h 13µM, Pf growth 96h 1µM
CC(=O)n1cc([C@H]2C=C(C(=O)Nc3ccccc3)O[C@@H](OCCCCO)C2)c2ccccc21	Pf growth 48h 9.28µM, Pf growth 96h inconclusive
CCN(CC)CCN(Cc1cc2ccc(C)cc2[nH]c1=O)C(=S)Nc1ccccc1C(=O)OC	Pf growth 48h 13µM
CCCC(NC(=O)C(C)Sc1nnnn1C1CC1)c1ccccc1 (configuration not stated)	none (no result: NS1 function inh)
CCN1CCN(C(=O)c2ccc3c(c2)N(Cc2ccccc2)C(=O)c2ccccc2S3(=O)=O)CC1	Pf growth 48h 6.6µM
CC(NC(=O)CCc1nc2cc(S(=O)(=O)N3CCOCC3)ccc2n1C)c1ccc(S(N)(=O)=O)cc1 (configuration not stated)	Pf growth 96h inconclusive
COc1cc(OC)nc(Oc2cc(C=O)ccc2OC)n1	none
